Experimental data published in PubChem BioAssay (Tox21).
Results filed as inconclusive are left out. Unmarked numbers belong to inactive results. Calls come from the whole dose curve; as a rule, active = well fitted cell-killing curve with a large enough effect in the repeat runs; inconclusive = weak or mixed curves, or effect the other way; inactive = no such curve, though single readings can be large or run the other way.

Assay: qHTS assay to identify small molecule agonists of the farnesoid-X-receptor (FXR) signaling pathway - cell viability counter screen (AID 743218); note: nearly all actives have a fitted effect of over 45% in size
Settings: FXR-bla HEK293T viability, CellTiter-Glo luminescence, 16 h; series mostly up to 62.6 µM; viability change, negative = cytotoxic: at the top concentration
Description: U.S. Tox21 Program National Center for Advancing Translational Sciences [NCATS] NIH Chemical Genomics Center [NCGC] U.S. Environmental Protection Agency [EPA] National Institutes of Environmental Health Sciences [NIEHS] National Toxicology Program [NTP] U.S. Food and Drug Administration [FDA] Tox21 Assay Overview: The farnesoid-X-receptor (FXR), a nuclear hormone receptor, is highly expressed in liver, intestine, kidney and adrenal cortex. Natural ligands of FXR are the bile acids (Cholic acid, Chenodeoxy cholic acid etc). FXR is an important regulator of diverse metabolic pathways, including the bile acid homeostasis, lipid and glucose metabolisms. FXR regulates the expression of target genes by binding either as a monomer or as a heterodimer with the retinoid X receptor (RXR). Numerous studies have reported that FXR exerts protective function during cholestasis, diabetes, liver regeneration, and cancer. To identify compounds that activate FXR signaling, GeneBLAzer FXR-UAS-bla HEK 293T cell line (Invitrogen, Carlsbad, CA) containing a beta-lactamase reporter gene under the control of a UAS response element was used to screen the Tox21 10K compound library. The cytotoxicity of the Tox21 compound library against the FXR-bla cell line was tested in parallel by measuring the cell viability using CellTiter-Glo assay in the same wells.
Tox21 Assay Protocol Summary: FXR-bla cells were dispensed at 5000 cells/5uL/well in 1536-well black wall/clear bottom plates using a Multidrop Combi (Thermo Fisher Scientific, Waltham, MA) dispenser. After the assay plates were incubated at 37 C and 5% CO2 for 5 h, 23 nL of compounds dissolved in DMSO, positive controls or DMSO only was transferred to the assay plate by a Pintool station (Kalypsys, San Diego, CA). The assay plates were incubated at 37C for 16 h. After 1 uL of LiveBLAzerTM B/G FRET substrate was added using a Bioraptr Flying Reagent Dispenser (FRD) workstation (Beckman Coulter, Indianapolis, IN), the plates were incubated at room temperature for 2 h, and fluorescence intensity was measured by an Envision plate reader (PerkinElmer, Shelton, CT). For cell viability readout that measures cytotoxicity, 4uL/well of CellTiter-Glo reagent was added into the assay plates using a Bioraptr FRD. After 30 min incubation at room temperature, the luminescence intensity in the plates was measured using a ViewLux plate reader (PerkinElmer).
% is set by controls: 0 for no effect and ±100 for the full control effect.

Compared with `CC1(C)CC(N)CC(C)(C)N1`, `CC1(C)C(=O)C(C)(C)C1=O` is higher in “viability change, negative = cytotoxic” value: 2.49% for the first, 10.4% for the second.

First: Nc1cc(S(=O)(=O)O)ccc1O
Second: CC(=O)c1ccc(O)c(C(N)=O)c1
The “viability change, negative = cytotoxic” value of the first is lower: 1.78% for the first, 4.06% for the second.

Compared with `CC12CCCC=C1C(=O)OC2=O` (stereo not given), `C[C@H]1COc2c(C3(N)CC3)c(F)cc3c(=O)c(C(=O)O)cn1c23` is higher in “viability change, negative = cytotoxic” value: -8.41% for the first, 3.75% for the second.

Compared with `O=C1Nc2ccccc2C1=O`, `Cc1ccc2ccccc2n1` is higher in “viability change, negative = cytotoxic” value: -13.1% for the first, -2.54% for the second.

First: CC(C)C(C)C
Second: CCC(C)SSC(C)CC (stereo not given)
The “viability change, negative = cytotoxic” value of the first is higher: 0.221% for the first, -0.0254% for the second.

Compared with `Cc1ccc(Br)cc1`, `Cc1ccc(S(=O)(=O)NC(=O)NN2CC3CCCC3C2)cc1` (stereo not given) is lower in “viability change, negative = cytotoxic” value: 6.64% for the first, -1.62% for the second.

First: CCCc1ncc(C(=O)O)s1
Second: CCc1ncc(C)[nH]1
The “viability change, negative = cytotoxic” value of the first is higher: 11.5% for the first, 9.62% for the second.

Going from `CCCC(=O)C(CC)Sc1ccoc1C` (stereo not given) to `CC[N+](C)(CC)CC`, the “viability change, negative = cytotoxic” value rises from 9.2% to 15.6%.

First: N#Cc1ccccc1C#N
Second: COC(=O)C(c1ccccc1Cl)N1CCc2sccc2C1 (stereo not given)
The “viability change, negative = cytotoxic” value of the first is lower: 5.75% for the first, 10.3% for the second.

First: NC(=O)CC[C@@H](N)C(=O)O
Second: O=S(=O)(O)CC(O)CCl (stereo not given)
The “viability change, negative = cytotoxic” value of the first is higher: 8.26% for the first, -9.91% for the second.

Compared with `O=P(O)(O)C(O)(Cc1cccnc1)P(=O)(O)O`, `CC(C)(O)c1ccc(C(C)(C)O)cc1` is lower in “viability change, negative = cytotoxic” value: 15.7% for the first, -0.197% for the second.

First: NCC1CCC(C(=O)Oc2ccc(CCC(=O)O)cc2)CC1 (stereo not given)
Second: CC(=O)Nc1ccc(OCCOCCOc2ccc(NC(C)=O)cc2)cc1
The “viability change, negative = cytotoxic” value of the first is higher: 7.44% for the first, 1.06% for the second.

First: CCOc1ccccc1OCCN[C@H](C)Cc1ccc(OC)c(S(N)(=O)=O)c1
Second: COc1cc(S(N)(=O)=O)cc(C(=O)O)c1OC
The “viability change, negative = cytotoxic” value of the first is lower: -0.778% for the first, 16.2% for the second.

Compared with `CNC(=O)c1c(I)c(NC(C)=O)c(I)c(C(=O)O)c1I`, `CC1=C(O)C(=O)CO1` is higher in “viability change, negative = cytotoxic” value: -11.4% for the first, 7.77% for the second.

Going from `COC(C)(C)CC(C)=O` to `Nc1nc(Cl)cc(Cl)n1`, the “viability change, negative = cytotoxic” value rises from -8.94% to 14.9%.

Going from `COc1ccc(Cl)cc1C` to `Cc1ccc(O)c([N+](=O)[O-])c1`, the “viability change, negative = cytotoxic” value rises from -1.85% [at 81.1 µM] to 7.79% [at 81.1 µM].

First: CC(CC(=O)Cl)CC(C)(C)C (stereo not given)
Second: CC(O)C(CO)C(C)O (stereo not given)
The “viability change, negative = cytotoxic” value of the first is higher: 3.94% [at 81.1 µM] for the first, -5% [at 81.1 µM] for the second.

First: CCCCCCCCC1CO1 (stereo not given)
Second: C=CCOC(=O)CCCCCCCC
The “viability change, negative = cytotoxic” value of the first is lower: 2.98% [at 81.1 µM] for the first, 7.37% [at 81.1 µM] for the second.

Compared with `CCCCCCCCCCCCCCBr`, `C/C(Cl)=C/CCl` is higher in “viability change, negative = cytotoxic” value: 0% [at 81.1 µM] for the first, 5.65% [at 81.1 µM] for the second.

With `Cc1cccc(N)n1` the “viability change, negative = cytotoxic” value was 0.448% [at 81.1 µM].

`c1cc2ccc3ccc4ccc5cccc6c(c1)c2c3c4c56` showed a viability change, negative = cytotoxic of 0.833% [at 2.7 µM].
